Results with a measured potency or affinity are listed apart. Active and inactive are the calls of the source.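 The calls were made as follows: active = cell killing with fitted half-maximal concentration at most twice the top valid dose; inconclusive = flat partial loss of 30 to 70%, or poor fit; inactive = the rest.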

This assay is described as follows: HEK293 cell viability loss – cherry-picked samples, cytotoxicity control, dose response (AID 1053185). The following applies: HEK293T viability, ATP luminescence, 72 h; series mostly up to 26 µM.
On to `COc1cc(CN2C[C@@H]3N[C@H](C2)C3c2ccc(-c3ccc(C#N)cc3)cc2)cc(OC)c1` (some centres undefined), for which the call was inactive.

Regarding `C[C@@H]1CN([C@@H](C)CO)C(=O)Cc2cc(NC(=O)C3CCCCC3)ccc2O[C@@H]1CN(C)Cc1ccc(Cl)c(Cl)c1`, the result was inactive.

For the molecule `COc1ccc2c3c(n(C)c2c1)[C@@H](CO)N(CC1CC1)CC31CN(C(=O)c2ccc3c(c2)OCO3)C1`, the molecule was classed as inactive.

For `CNC[C@@H]1Oc2cc(C#Cc3ccccc3OC)ccc2S(=O)(=O)N([C@H](C)CO)C[C@H]1C`, the molecule was called inactive.

On to `CN(C)C(=O)c1cccc(-c2ccc(C3[C@@H]4CN(Cc5ccccc5F)C[C@H]3N4)cc2)c1` (some centres undefined), for which the outcome was inactive.

Consider `CO[C@@H](CN(C)Cc1cc(F)ccc1F)[C@@H](C)CN(C(=O)Nc1ccc(C(F)(F)F)cc1)[C@H](C)CO`, for which the molecule was called inactive.

Turning to `COc1cccc(-c2cccc(-c3nc(C(=O)Nc4ccc(-c5ccccc5)cc4)cc4c3[C@@H](CCO)N(S(=O)C(C)(C)C)C4)c2)c1` (some centres undefined), the molecule was classed as inactive.

In the case of `C/C=C/c1ccc([C@H]2[C@@H](CO)N3C(=O)CN(Cc4ccc(F)cc4)C[C@@H]23)cc1`, the call was inactive.

On to `O=S(=O)(c1ccc(F)cc1)N1C[C@@H]2N[C@H](C1)C2c1ccc(/C=C/c2ccccc2)cc1` (some centres undefined), for which the molecule was classed as inactive.

(Values after PubChem BioAssay AID1053185 (Broad Institute, 2014).)
